The text below walks through data of PubChem BioAssay (NCATS).

Test [1] has as its target Peroxisome proliferator-activated receptor gamma (Homo sapiens) (UniProt P37231). The test is described as follows: qHTS assay for small molecule antagonists of peroxisome proliferator-activated receptor gamma signaling (AID 588537; active means well fitted inhibition curve with a large enough effect in the signal ratio, with a control signal flat, not every such curve was filed as active; the % refers to the signal ratio;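 further: reporter cells co-stimulated with 50 nM rosiglitazone agonist during compound treatment; % of control where 0% means no effect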). Put shortly:
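Read-out: CCF4 fluorescence (ex 405, em 460/530 nm) after 2 h at RT. Cells were HEK293 carrying a UAS-bla reporter and treated 16 h at 37 C with compound plus rosiglitazone (50 nM final). Normalized to rosiglitazone and DMSO.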
(In general: Quantitative high-throughput screening tests each substance at several concentrations.)

The target in test [2] is Vitamin D3 receptor (Homo sapiens) (UniProt P11473). Put plainly: qHTS assay for small molecule antagonists of vitamin D receptor signaling (AID 588541; calls by dose curve;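 further: receptor activated by calcitriol during compound treatment; series mostly up to about 77 µM; on the % scale 0 is the no-effect control and ±100 the full control effect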). Put shortly:
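VDR-UAS-bla HEK293T cells in 2% charcoal-stripped FBS were stimulated with 1-alpha,25-dihydroxyvitamin D3 (3 nM final) plus compound for 16 h at 37 C. The beta-lactamase CCF4 readout was normalized to 50 nM agonist and DMSO, and Hill fits gave IC50.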

The nature of test [3]: qHTS assay for small molecule agonists of retinoid X receptor alpha signaling (AID 588544; calls by dose curve). To be noted: HEK293T RXRa-UAS-bla, beta-lactamase reporter, 18 h; 530 nm emission.
Test [4] has as its target Retinoic acid receptor RXR-alpha (Homo sapiens) (UniProt P19793). Described as above.
The nature of test [5]: qHTS assay for small molecule antagonists of retinoid X receptor alpha signaling (AID 588546; active means well fitted inhibition curve with a large enough effect in the signal ratio, with a control signal flat, not every such curve was filed as active; the % refers to the signal ratio;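 further: cells stimulated with 9-cis-retinoic acid as agonist; on the % scale 0 is the no-effect control and ±100 the full control effect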). The settings on record: HEK293T RXRa-UAS-bla, beta-lactamase ratio, antagonist mode; measured here: W530 green channel, cytotoxicity proxy. Put shortly:
(§1)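 Beta-lactamase reporter inhibition, read as CCF4 fluorescence ratio (ex 405, em 460/530 nm) after 2 h at RT. HEK293T UAS-bla cells, 2500/well, were stimulated with 9-cis-RA at 500 or 100 nM final alongside test compound for 18 h at 37 C.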

The target of test [6] is Retinoic acid receptor RXR-alpha (Homo sapiens) (UniProt P19793). Described as above. The settings on record: HEK293T RXRa-UAS-bla, beta-lactamase ratio, antagonist mode. Put shortly:
as §1

Test [7] deals with Thyroid hormone receptor beta (Homo sapiens) (UniProt P10828). Put plainly: qHTS assay for small molecule antagonists of thyroid hormone receptor beta signaling (AID 588547; active means well fitted inhibition curve with a large enough effect in the signal ratio, with a control signal flat, not every such curve was filed as active; the % refers to the signal ratio;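 further: cells stimulated with 0.4 nM T3 agonist during compound exposure; series mostly up to about 77 µM; on the % scale 0 is the no-effect control and ±100 the full control effect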). The settings on record: TR-UAS-bla HEK293, beta-lactamase ratio, antagonist mode, 18 h. The method, boiled down:
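TR-UAS-bla GripTite HEK293 cells in 2% charcoal/dextran FBS medium; compounds 0.59 nM to 92 uM with T3 at 0.4nM final, 18 h at 37 C. Beta-lactamase read by CCF4 fluorescence (460/530 nm); Hill fits gave IC50 and efficacy.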

In test [8] the target is Voltage-gated inwardly rectifying potassium channel KCNH2 (Homo sapiens) (UniProt Q12809). Put plainly: qHTS Assay for Small Molecule Inhibitors of the Human hERG Channel Activity (AID 588834).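 Further: top concentration of the series differs between compounds; on the % scale 0 is the no-effect control and ±100 the full control effect; lower thallium flux fluorescence means stronger hERG block; nearly all actives have a fitted effect of over 50% in size.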 The method, boiled down: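 Homogeneous FluxOR thallium flux assay using hERG-expressing U2OS cells (BacMam). Compound treatment about 10 minutes preceded stimulation; reduced fluorescence taken as channel block.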
Chain of Voltage-gated inwardly rectifying potassium channel KCNH2 (Homo sapiens) (Q12809 whole entry, looked up): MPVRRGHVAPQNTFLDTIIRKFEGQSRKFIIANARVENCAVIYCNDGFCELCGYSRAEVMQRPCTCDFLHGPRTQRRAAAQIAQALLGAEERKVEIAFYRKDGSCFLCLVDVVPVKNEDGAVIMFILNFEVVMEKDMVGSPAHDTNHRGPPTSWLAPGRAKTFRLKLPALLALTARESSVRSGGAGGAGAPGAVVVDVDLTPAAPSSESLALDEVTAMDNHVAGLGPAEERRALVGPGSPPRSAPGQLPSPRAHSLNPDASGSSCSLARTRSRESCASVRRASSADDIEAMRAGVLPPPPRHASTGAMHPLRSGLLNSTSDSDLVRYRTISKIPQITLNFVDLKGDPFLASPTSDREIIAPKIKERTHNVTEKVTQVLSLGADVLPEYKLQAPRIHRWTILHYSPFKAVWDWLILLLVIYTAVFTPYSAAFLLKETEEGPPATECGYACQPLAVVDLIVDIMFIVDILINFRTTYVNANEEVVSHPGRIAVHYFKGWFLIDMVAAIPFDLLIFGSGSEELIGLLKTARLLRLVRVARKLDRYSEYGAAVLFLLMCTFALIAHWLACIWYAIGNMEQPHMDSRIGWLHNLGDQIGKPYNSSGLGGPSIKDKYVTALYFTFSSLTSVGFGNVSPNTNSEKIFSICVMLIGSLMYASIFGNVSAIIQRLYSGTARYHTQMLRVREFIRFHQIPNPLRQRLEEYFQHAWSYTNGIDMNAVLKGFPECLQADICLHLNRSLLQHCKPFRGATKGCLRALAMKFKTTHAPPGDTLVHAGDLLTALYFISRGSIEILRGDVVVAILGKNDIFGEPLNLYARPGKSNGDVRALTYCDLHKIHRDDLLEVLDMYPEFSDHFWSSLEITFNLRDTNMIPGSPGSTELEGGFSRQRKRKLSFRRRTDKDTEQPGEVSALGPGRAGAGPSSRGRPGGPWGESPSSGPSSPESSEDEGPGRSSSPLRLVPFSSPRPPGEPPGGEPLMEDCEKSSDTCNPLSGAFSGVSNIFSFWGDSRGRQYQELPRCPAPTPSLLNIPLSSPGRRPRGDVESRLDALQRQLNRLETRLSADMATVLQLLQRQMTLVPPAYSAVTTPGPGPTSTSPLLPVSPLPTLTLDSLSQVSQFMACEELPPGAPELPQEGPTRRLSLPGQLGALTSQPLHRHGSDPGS

Test [9] has as its target Luciferin 4-monooxygenase (Photinus pyralis) (UniProt P08659). The test is described as follows: Biochemical firefly luciferase enzyme assay for NPC (AID 624030).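 Further: purified P. pyralis luciferase at 10 nM with luciferin and ATP substrate; series mostly up to about 59 µM; 0% = DMSO and -100% = full luciferase inhibition by PTC124 control; nearly all actives have a fitted effect of over 70% in size.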 Put shortly: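 Purified P. pyralis luciferase at 10 nM in 50 mM Tris Acetate (final), luminescence read within 5 minutes of enzyme addition to compounds. Activity normalised to PTC124 versus DMSO; concentration-response curves classed by r2, magnitude and activity.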

Test [10] is described as follows: S16 Schwann cell viability assay (CellTiter-Glo assay) (AID 624031).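 Further: cellular ATP luminescence as a viability measure; series mostly up to about 58 µM; plate controls were DMSO-treated cells for no effect and cell-free wells for full effect; nearly all actives have a fitted effect of over 70% in size.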 The method, boiled down: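 This viability control uses native rat S16 Schwann cells grown in DMEM plus 10% FBS. After a 24 h compound treatment at 37 °C, CellTiter-Glo luminescence reports ATP content, scaled against DMSO-treated and cell-free wells.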
In general terms: In ATP-based viability assays light output follows the ATP content of the culture.

Test [11] is described as follows: S16 Schwann cell PMP22 intronic element firefly luciferase assay (AID 624032). Further: nearly all actives have a fitted effect of over 30% in size. Further: potency means the concentration at half of the fitted maximal effect. The method, boiled down:
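Rat S16 Schwann cells stably carrying firefly luciferase driven by a PMP22 intronic element, in 10% FBS, treated 24 h at 37 C. ONE-Glo luminescence normalized to PTC124 control and DMSO (0%); curves classed by r2, magnitude and activity.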

The target of test [12] is Thyroid hormone receptor beta (Homo sapiens) (UniProt P10828). Put plainly: qHTS assay for small molecule agonists of thyroid hormone receptor beta signaling (AID 588545; calls by dose curve;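 further: 0% = DMSO only and 100% = 10 nM T3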). The method, boiled down:
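Beta-lactamase reporter activity under TR response element control is measured in HEK 293 cells after 18 hrs compound exposure. Signal is ratiometric CCF4 fluorescence, 460/530 nm.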

In test [13] the target is Vitamin D3 receptor (Homo sapiens) (UniProt P11473). Put plainly: qHTS assay for small molecule agonists of vitamin D receptor signaling (AID 588543; calls by dose curve;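 further: 0% = DMSO basal and 100% = reference agonist control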). The method, boiled down:
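Measured: β-lactamase reporter activity (CCF4, 405 nm excitation, 460/530 nm emission) in HEK293T VDR-UAS-bla cells after 16 h compound exposure at 37 °C. Normalization against 50 nM 1α,25-dihydroxyvitamin D3 and DMSO; Hill-fit EC50.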

Test [14] can be described thus: S16 Schwann cell PMP22 intronic element beta-lactamase assay (AID 624044; calls by dose curve;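 further: 0% = DMSO and -100% = potassium clavulanate positive control; nearly all actives have a fitted effect of over 15% in size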). The method, boiled down: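 Beta-lactamase reporter under a PMP22 intronic regulatory element in stable S16 rat Schwann cells; 24 h compound exposure. 460 nm blue signal normalized between DMSO (0%) and potassium clavulanate, with 535 nm FRET tracking viability; curves classed by r2 and response.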

The nature of test [15]: qHTS of Trypanosoma Brucei Inhibitors: LOPAC Validation (AID 624147). Further: 0% is about no effect. The method, boiled down:
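Screened from lowest to highest concentration, compounds were pinned into TbPYK/substrate mixtures, and ADP (130 uM final) was added. Plates sat at room temperature for 45 min prior to Kinase-Glo Plus detection by luminescence.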

In test [16] the target is Glucagon-like peptide 1 receptor (Homo sapiens) (UniProt P43220). Put plainly: qHTS of GLP-1 Receptor Agonists: LOPAC Validation (AID 624148).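 Further: 0% is about no effect; higher luminescence signal means agonism.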 The method, boiled down: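 HEK293 cells stably co-expressing GLP-1R and a cAMP-responsive luciferase reporter, plated 12 hours before compound, then incubated 4-6 hr at 37 deg C. Luminescence read 12 min after detection reagent.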
Chain of Glucagon-like peptide 1 receptor (Homo sapiens) (P43220 whole entry, looked up): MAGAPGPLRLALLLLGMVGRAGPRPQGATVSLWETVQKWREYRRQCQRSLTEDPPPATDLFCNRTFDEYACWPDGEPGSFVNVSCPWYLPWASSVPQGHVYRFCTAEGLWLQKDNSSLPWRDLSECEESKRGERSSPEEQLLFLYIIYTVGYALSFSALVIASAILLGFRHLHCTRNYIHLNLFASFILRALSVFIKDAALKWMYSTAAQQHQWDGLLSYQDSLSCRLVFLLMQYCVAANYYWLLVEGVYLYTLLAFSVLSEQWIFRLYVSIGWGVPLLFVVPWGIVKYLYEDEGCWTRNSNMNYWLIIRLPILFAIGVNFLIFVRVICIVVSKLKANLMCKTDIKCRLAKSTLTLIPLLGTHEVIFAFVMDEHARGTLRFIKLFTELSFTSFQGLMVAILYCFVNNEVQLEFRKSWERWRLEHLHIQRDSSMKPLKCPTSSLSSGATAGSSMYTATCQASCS

The nature of test [17]: qHTS of Nrf2 Activators: LOPAC Validation (AID 624149). Further: 0% is about no effect. Put shortly: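 AREc32_Fluc cells, 1000/well, OPTI-MEM + 5% FBS, o/n 37 deg C 5% CO2; compound pin-transfer, 24 hr 37 deg C; Steady-Glo 30 min RT, luminescence read.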
A short description of test [18]: HTS Assay for Allosteric Antagonists of the Human D2 Dopamine Receptor: Hit Validation in HTRF (AID 624455). Further: on the % scale 0 is the no-effect control and ±100 the full control effect. The method, boiled down: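 HTRF read-out; cells stably expressing D1 receptor; hits scored for inhibition of D1-mediated response. Primary screen: calcium flux, force-coupled inducible Hek293 Trex D2 line, antagonism vs EC80 dopamine.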
For orientation: TR-FRET usually uses a lanthanide donor and a delayed reading to cut background.

Values joined by “and” are separate entries in the source; they are usually repeats but may differ in a detail not shown here. Identical values can stand only once. Records with an inconclusive call do not appear. Active and inactive are the calls of the source. Unless noted, the call rests on the fitted dose curve; in most records, active means well fitted curve in the direction sought with a large enough effect; inconclusive means small, poorly fitted or top-dose-only effect, or another doubt; inactive means no such curve, though single readings can be large; an effect the other way counts as inactive or inconclusive.

Chain of Retinoic acid receptor RXR-alpha (Homo sapiens) (P19793 whole entry, looked up): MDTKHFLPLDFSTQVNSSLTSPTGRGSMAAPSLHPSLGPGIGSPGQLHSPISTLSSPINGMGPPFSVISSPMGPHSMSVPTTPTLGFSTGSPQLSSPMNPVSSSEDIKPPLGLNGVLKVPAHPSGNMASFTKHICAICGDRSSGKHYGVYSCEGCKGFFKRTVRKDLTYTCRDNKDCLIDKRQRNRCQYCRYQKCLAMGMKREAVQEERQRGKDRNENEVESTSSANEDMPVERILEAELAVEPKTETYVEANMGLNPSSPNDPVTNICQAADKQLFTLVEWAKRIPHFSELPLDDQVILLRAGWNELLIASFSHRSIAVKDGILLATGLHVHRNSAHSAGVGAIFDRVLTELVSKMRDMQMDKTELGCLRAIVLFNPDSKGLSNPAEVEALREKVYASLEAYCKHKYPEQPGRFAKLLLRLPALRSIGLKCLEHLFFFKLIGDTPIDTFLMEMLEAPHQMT
Chain of Thyroid hormone receptor beta (Homo sapiens) (P10828 whole entry, looked up): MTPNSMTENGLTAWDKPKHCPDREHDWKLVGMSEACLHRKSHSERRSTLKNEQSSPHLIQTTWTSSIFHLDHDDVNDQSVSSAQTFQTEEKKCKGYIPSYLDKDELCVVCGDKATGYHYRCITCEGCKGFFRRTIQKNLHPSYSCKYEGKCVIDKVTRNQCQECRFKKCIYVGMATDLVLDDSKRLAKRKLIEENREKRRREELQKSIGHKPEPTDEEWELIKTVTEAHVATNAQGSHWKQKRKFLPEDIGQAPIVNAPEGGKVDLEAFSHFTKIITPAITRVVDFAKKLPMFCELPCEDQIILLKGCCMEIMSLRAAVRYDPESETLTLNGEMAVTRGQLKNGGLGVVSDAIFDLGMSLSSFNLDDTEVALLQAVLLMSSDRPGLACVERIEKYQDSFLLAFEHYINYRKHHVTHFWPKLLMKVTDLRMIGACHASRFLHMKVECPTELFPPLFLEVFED
Chain of Vitamin D3 receptor (Homo sapiens) (P11473 whole entry, looked up): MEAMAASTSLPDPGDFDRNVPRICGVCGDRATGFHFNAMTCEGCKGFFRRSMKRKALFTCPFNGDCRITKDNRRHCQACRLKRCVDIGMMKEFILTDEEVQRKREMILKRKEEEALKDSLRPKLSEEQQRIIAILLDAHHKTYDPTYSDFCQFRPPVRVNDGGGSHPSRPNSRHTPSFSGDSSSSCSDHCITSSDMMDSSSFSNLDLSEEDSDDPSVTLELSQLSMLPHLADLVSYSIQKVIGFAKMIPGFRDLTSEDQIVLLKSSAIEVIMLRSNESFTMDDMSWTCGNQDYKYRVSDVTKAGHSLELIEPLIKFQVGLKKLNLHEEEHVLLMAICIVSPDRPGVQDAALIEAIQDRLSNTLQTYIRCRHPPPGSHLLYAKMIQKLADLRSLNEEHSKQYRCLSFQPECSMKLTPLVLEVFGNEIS
Chain of Luciferin 4-monooxygenase (Photinus pyralis) (P08659 whole entry, looked up): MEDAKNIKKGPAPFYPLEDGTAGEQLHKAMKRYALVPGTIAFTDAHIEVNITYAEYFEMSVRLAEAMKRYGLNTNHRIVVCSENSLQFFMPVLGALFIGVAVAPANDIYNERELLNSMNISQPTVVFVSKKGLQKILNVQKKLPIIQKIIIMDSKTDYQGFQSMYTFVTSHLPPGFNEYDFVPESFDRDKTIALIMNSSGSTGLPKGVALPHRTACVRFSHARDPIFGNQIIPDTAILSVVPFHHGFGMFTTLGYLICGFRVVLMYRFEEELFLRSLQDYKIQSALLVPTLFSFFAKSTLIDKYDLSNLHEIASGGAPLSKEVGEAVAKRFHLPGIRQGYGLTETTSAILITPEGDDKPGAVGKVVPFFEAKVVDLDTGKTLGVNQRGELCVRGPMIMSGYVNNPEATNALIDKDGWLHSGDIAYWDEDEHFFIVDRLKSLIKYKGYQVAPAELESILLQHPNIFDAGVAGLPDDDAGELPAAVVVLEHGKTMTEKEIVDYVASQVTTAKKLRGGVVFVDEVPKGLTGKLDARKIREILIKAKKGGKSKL
Chain of Peroxisome proliferator-activated receptor gamma (Homo sapiens) (P37231 whole entry, looked up): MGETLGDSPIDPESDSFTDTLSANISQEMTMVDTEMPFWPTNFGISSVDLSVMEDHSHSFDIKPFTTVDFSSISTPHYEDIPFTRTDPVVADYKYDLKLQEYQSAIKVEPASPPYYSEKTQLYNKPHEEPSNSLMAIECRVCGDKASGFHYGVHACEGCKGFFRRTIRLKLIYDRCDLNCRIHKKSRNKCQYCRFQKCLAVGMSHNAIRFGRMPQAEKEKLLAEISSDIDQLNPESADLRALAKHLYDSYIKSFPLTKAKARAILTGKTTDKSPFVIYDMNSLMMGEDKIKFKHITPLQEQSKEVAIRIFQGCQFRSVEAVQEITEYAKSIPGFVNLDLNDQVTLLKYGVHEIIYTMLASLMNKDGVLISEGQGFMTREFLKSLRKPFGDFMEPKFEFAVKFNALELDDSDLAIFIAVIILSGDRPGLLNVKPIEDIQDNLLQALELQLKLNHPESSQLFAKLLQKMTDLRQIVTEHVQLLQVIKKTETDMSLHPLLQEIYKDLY

With `Cc1cccc(Nc2cc(Cl)nc(SCC(=O)O)n2)c1C`, the result in test [1], in test [2] and in test [4] was inactive. Besides, the max response in [3] is -6%; in test [5], -6.52%; in test [6], -6.08% (inactive). The activity change % (negative = inhibition) in test [7] is -2.88% (inactive). Further, the Potency result in test [8], in test [9], in test [10] and in [11] was “inactive” each time.
As for `O=C1O[C@H]([C@@H](O)CO)C(O)=C1O`, the result in test [1], in test [4] and in [12] was inactive. In addition, the max response in test [3] is -15.9% and -7.94%; in [5] it was -3.01%; in test [6], 1.04% (inactive). The activity change % (negative = inhibition) in [7] was 4.68% (inactive) and -9.73% (inactive). For the same molecule, the Potency entry in [8], in test [9], in test [10] and in test [11] was “inactive” each time.
As for `Cc1cc(CC(=O)O)n(C)c1C(=O)c1ccc(Cl)cc1`, the outcome in test [2], in test [13] and in test [12] was inactive. In addition, the Potency entry in [8], in [9], in [10] and in test [11] was “inactive” in each case.
Take `CC(CN1c2ccccc2Sc2ccccc21)N(C)C` (configuration not stated): in [3], the max response amounted to 10.3%. Moreover, the molecule was classed as inactive in [4], in test [12], in test [15], in [16], in test [17] and in test [18]. Further, in [7], the activity change % (negative = inhibition) is -18.5% (inactive). Also, the Potency result in [9], in test [10] and in [14] was “inactive” in each case.
With `Nc1ccc(S(=O)(=O)Nc2nccs2)cc1`, the molecule was classed as inactive in test [2], in test [13] and in [4]. The max response is 11.3% in test [3], -9.52% in test [5] and 19.3% (inactive) in [6]. Also, the Potency result in [8], in [9], in test [10] and in test [11] was “inactive” each time.
Consider `COC(=O)C1=C(C)NC(C)=C(C(=O)OC)C1c1ccccc1[N+](=O)[O-]`, for which the call in test [13], in [12], in test [16], in [17] and in [18] was inactive. Further, the max response in test [5] is 8.81%; in test [6] it was 23.4% (inactive). In addition, the activity change % (negative = inhibition) in test [7] was -6% (inactive). Moreover, the Potency entry in test [9], in [10] and in [14] was “inactive” throughout.
`NC(=O)N/N=C/c1ccc([N+](=O)[O-])o1`: the result in test [2], in test [13] and in test [12] was inactive. In addition, the max response is 1.55% and -8.19% in test [5]; 5.86% (inactive) and 14.5% (inactive) in test [6]. In addition, in test [7], the activity change % (negative = inhibition) is 0.5% (inactive). Also, the Potency entry in test [8], in [9], in test [10] and in test [14] was “inactive” throughout. For the same molecule, the Potency in [11] was 10.2 µM (active).
